Data: article PMC5700166
Changes are numbered by the printed parent chain.

Legend:
Assay in all cases: protein-binding microarray (PBM); PBM: ~300 nM protein, 6 mM HEPES pH 7.8, 80 mM KCl, 0.5 mM EDTA, 0.5 mM EGTA, 6% glycerol, 35 ng/ul poly-dIdC, 1% milk, 1 h, room temperature; Ap Aiptasia and Nv Nematostella (sea anemones) / Co Capsaspora / Aq Amphimedon (sponge) / Dm Drosophila / Hu human; RHD is the Rel homology domain; high values mean tight binding
Conditions in all cases: dsDNA, one strand shown
[1] = target: T1, GST-Ap-NF-kB RHD (Exaiptasia pallida (Aiptasia), UniProt A0A913YAJ5 2-422)
T1 sequence: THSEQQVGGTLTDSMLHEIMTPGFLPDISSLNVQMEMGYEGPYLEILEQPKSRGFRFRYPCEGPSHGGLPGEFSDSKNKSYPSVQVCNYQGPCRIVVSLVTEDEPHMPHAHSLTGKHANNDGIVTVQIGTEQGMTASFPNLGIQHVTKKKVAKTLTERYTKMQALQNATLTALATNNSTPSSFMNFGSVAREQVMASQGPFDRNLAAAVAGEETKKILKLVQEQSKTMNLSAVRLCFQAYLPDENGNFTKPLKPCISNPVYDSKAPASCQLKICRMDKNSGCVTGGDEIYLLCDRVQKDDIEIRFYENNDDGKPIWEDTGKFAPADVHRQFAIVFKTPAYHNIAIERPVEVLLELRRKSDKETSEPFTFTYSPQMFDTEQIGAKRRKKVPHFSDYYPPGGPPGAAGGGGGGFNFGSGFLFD

[2] = target: T2, GST-Nv-NF-kB (Cys allele) (Nematostella vectensis, UniProt E5G601 2-411)
T2 sequence: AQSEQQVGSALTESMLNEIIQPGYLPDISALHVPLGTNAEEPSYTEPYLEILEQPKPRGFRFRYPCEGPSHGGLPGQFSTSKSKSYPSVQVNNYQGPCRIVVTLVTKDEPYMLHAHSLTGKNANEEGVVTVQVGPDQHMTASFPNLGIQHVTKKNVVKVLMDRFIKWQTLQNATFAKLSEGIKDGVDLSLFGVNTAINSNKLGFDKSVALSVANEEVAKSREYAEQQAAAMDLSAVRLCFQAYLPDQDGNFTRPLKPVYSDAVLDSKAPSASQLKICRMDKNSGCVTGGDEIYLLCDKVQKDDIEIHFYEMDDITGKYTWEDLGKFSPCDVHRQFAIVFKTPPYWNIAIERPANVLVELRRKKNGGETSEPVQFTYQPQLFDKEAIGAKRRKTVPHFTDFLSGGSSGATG

[3] = target: T3, GST-Nv-NF-kB (Ser allele) (Nematostella vectensis, UniProt A7UNT2 2-411)
T3 sequence: T2 sequence with Q21R, C66S, S207N, E215Q, V217A, E225K, A268E, D399E

[4] = target: T4, GST-Co-NF-kB (Capsaspora owczarzaki, UniProt F1ARL5 200-546)
T4 sequence: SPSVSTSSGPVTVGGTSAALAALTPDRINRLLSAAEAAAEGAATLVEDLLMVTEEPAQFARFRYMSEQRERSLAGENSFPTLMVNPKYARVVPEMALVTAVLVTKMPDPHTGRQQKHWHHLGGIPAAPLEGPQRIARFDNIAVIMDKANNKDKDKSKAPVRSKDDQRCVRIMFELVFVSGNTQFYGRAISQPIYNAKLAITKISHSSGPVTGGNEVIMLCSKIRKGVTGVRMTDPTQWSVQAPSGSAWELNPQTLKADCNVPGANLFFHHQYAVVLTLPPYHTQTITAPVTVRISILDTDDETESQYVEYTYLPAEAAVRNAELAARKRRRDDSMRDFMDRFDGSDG

[5] = target: T5, GST-Dm-Relish (Drosophila melanogaster, UniProt Q94527 99-473)
T5 sequence: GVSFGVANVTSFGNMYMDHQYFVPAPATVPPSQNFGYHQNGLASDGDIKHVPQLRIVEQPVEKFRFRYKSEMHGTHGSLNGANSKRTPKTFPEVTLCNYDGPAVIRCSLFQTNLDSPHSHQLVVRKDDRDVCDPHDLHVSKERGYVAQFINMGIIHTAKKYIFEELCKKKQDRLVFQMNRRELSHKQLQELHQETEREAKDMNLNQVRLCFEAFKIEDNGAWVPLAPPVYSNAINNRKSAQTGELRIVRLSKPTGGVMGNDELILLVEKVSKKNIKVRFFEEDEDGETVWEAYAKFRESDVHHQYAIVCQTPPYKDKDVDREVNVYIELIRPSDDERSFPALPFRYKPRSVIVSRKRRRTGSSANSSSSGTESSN

[6] = target: T6, GST-Aq-NF-kB (Amphimedon queenslandica, UniProt A9Y5G7 2-389)
T6 sequence: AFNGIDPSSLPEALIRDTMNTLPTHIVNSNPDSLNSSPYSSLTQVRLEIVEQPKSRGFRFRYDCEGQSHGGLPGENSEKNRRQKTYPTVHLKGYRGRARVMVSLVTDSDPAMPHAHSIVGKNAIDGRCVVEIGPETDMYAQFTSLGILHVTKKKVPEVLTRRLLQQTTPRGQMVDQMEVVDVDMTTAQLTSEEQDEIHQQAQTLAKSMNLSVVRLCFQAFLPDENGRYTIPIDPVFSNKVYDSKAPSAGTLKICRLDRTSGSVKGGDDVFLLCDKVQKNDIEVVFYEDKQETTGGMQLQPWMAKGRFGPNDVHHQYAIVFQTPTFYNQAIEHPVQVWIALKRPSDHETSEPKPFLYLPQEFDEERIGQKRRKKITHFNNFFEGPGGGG

[7] = target: GST-Hu-p50 (Homo sapiens, UniProt P19838 7-356)
Sequence of GST-Hu-p50 (P19838 7-356): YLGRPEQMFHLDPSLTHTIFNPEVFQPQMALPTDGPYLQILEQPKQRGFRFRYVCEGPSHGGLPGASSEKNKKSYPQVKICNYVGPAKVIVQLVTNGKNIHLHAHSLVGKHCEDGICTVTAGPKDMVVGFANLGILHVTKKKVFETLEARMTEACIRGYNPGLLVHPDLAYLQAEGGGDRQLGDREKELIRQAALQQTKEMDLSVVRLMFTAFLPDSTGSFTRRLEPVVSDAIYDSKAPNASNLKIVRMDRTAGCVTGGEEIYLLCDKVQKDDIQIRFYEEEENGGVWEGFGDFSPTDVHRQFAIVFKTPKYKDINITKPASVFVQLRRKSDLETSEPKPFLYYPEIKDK

| Sequence | binding signal [1] [z-score] | binding signal [2] [z-score] | binding signal [3] [z-score] | binding signal [4] [z-score] | binding signal [5] [z-score] | binding signal [6] [z-score] | binding signal [7] [z-score] |
| --- | --- | --- | --- | --- | --- | --- | --- |
| CCGATTAACATCAACAAATCCCCTGATGTTAATCGGGTCTTGATTCGCTTGACGCTGCTG | 7.43 | 7.95 | 10.9 | 4.14 | 6.61 | 5.53 | 7.22 |
| CCGATTAACATCACGGTTTTCCCTGATGTTAATCGGGTCTTGATTCGCTTGACGCTGCTG | 3.99 | 5.02 | 6.45 | 4.63 | 4.43 | 5.43 | 3.91 |
| CCGATTAACATCAGGGAACACCCTGATGTTAATCGGGTCTTGATTCGCTTGACGCTGCTG | 5.03 | 4.73 | 1.87 | 2.35 | 8.18 | 7.15 | 3.05 |
| CCGATTAACATCAGTATTTCCCATGATGTTAATCGGGTCTTGATTCGCTTGACGCTGCTG | 3.01 | 3.64 | 3.53 | 3.66 | 5.01 | 3.73 | 2.64 |
| CCGATTAACATCAAGTTCCCCCATGATGTTAATCGGGTCTTGATTCGCTTGACGCTGCTG | 7.14 | 6.4 | 6.97 | 10.1 | 4.93 | 5.56 | 6.24 |
| CCGATTAACATCAGGGGACATTATGATGTTAATCGGGTCTTGATTCGCTTGACGCTGCTG | 5.74 | 5.19 | 5.89 | 4.2 | 3.51 | 4.62 | 4.63 |
| CCGATTAACATCAAAGAAACCCCTGATGTTAATCGGGTCTTGATTCGCTTGACGCTGCTG | 6 | 5.33 | 5.11 | 1.95 | 6.23 | 5.01 | 5.25 |
| CCGATTAACATCAAAACCCCCCCTGATGTTAATCGGGTCTTGATTCGCTTGACGCTGCTG | 8.72 | 6.19 | 6.72 | 6.13 | 9.97 | 7.1 | 6.53 |
| CCGATTAACATCACAAAATCCCCTGATGTTAATCGGGTCTTGATTCGCTTGACGCTGCTG | 9.85 | 10.8 | 12.8 | 5.11 | 9.67 | 8 | 8.07 |
| CCGATTAACATCAATTCCCCTGATGATGTTAATCGGGTCTTGATTCGCTTGACGCTGCTG | 6.84 | 7.45 | 9.02 | 5.73 | 3.81 | 4.89 | 5.75 |
| CCGATTAACATCACGGGGAAAACTGATGTTAATCGGGTCTTGATTCGCTTGACGCTGCTG | 7.27 | 7.6 | 9.43 | 10.2 | 5.68 | 5.55 | 5.8 |
| CCGATTAACATCACTGGATTCCCTGATGTTAATCGGGTCTTGATTCGCTTGACGCTGCTG | 3.07 | 2.76 | 3.56 | 2.61 | 4.48 | 2.82 | 1.36 |
| CCGATTAACATCAGGGAATTTACTGATGTTAATCGGGTCTTGATTCGCTTGACGCTGCTG | 4.29 | 6.69 | 6.33 | 3.89 | 6.87 | 6.82 | 5.14 |
| CCGATTAACATCAATATATTCCCTGATGTTAATCGGGTCTTGATTCGCTTGACGCTGCTG | 4.19 | 4.64 | 4.95 | 4.09 | 2.1 | 3.52 | 2.88 |
| CCGATTAACATCAAAATTTCCCCTGATGTTAATCGGGTCTTGATTCGCTTGACGCTGCTG | 10.2 | 11.6 | 14.6 | 10.6 | 8.41 | 8.46 | 7.8 |
| CCGATTAACATCAACGTCCCCCCTGATGTTAATCGGGTCTTGATTCGCTTGACGCTGCTG | 5.15 | 3.81 | 4.61 | 5.29 | 4.4 | 4.66 | 3.74 |
| CCGATTAACATCATTTCCCTTGCTGATGTTAATCGGGTCTTGATTCGCTTGACGCTGCTG | 2.33 | 3.78 | 3.79 | 1.62 | 1.3 | 3.29 | 2.9 |
| CCGATTAACATCAAGGGGGGGTGTGATGTTAATCGGGTCTTGATTCGCTTGACGCTGCTG | 4.34 | 2.8 | 3.53 | 4.12 | 4.4 | 3.77 | 4.28 |
| CCGATTAACATCACCCAATTCCCTGATGTTAATCGGGTCTTGATTCGCTTGACGCTGCTG | 3.33 | 3.63 | 4.42 | 2.69 | 1.62 | 2.94 | 2.81 |
